TexasRed fluor: counter-screen for TRb-SRC2 inhibitors: fluorescence interference. TRb/SRC2 Texas Red total fluorescence interference. Potency, µM (top dose mostly 106 µM), for inactives: at the top dose fluorescence change, negative = quenching. hit rate 0.29% among 280,000. AID 1479; active means well fitted curve in either direction with a large enough effect; inconclusive means small, poorly fitted or top-dose-only effect
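Flags fluorescent or light-absorbing compounds by total fluorescence, S + 2P, at 555 nm excitation and 632 nm emission. Mixture: 20 nM Texas Red SRC2 peptide, 0.6 uM human TRb LBD, 1 uM T3, 5% DMSO; compound exposure 5 h at ambient temperature.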
Tau fluor counter: counter-screen for tau fibril formation inhibitors | tau K18 P301L Alexa594 fluorescence, heparin fibrillization | Potency, µM (series often up to 57.7 µM), inactives show at the highest dose activity change, negative = decrease | hit rate 0.93% among 280,000 | AID 1463; further: nearly all actives have a fitted effect of over 55% in size
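Human tau K18 P301L (15 uM unlabeled, 0.24 uM Alexa 594-labeled) in 100 mM sodium acetate pH 7 with 20 uM heparin, 6 hr at 37 C. ThT 30 uM added, 1 hr ambient; Alexa 594 FP and total fluorescence read at 555/632 nm.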
TRb SRC2 PPI: TRbeta-SRC2 interaction inhibition; hit rate 0.065% among 280,000; TRbeta-SRC2 peptide binding, fluorescence polarization; receptor liganded with 1 µM T3; P10828; Potency, µM (titrated, usually from 106 µM), for the others: at the highest dose activity change, negative = inhibition, usual class: inhibitors;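 further: plate controls were bound peptide for no effect and peptide without receptor for full effect; nearly all actives have a fitted effect of over 50% in size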
Target sequence (P10828 whole entry, looked up): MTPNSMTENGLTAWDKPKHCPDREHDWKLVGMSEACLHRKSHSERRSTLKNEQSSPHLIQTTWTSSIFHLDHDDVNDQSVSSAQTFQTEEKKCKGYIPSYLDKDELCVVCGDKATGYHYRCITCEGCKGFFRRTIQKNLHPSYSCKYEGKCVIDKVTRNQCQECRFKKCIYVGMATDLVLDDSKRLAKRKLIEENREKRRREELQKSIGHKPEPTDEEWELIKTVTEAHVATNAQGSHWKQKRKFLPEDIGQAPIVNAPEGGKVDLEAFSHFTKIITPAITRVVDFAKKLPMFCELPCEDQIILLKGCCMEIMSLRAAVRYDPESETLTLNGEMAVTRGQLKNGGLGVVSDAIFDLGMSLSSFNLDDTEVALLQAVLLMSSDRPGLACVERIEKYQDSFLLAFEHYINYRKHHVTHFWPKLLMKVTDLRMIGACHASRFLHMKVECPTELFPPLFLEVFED
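Read-out is fluorescence polarization (555 nm excitation, 632 nm emission) of a Texas Red SRC2 coactivator peptide; loss of signal reflects blocked binding to human TRb ligand-binding domain in the presence of 1 uM T3.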
GoLoco inh red: blocks human Gai1 binding to RGS12 GoLoco peptide, red readout. P63096. Gai1:RGS12 GoLoco peptide FP, rhodamine, 10 min. Potency, µM (titrated, usually from 61.6 µM), without a hit: at the top dose activity, negative = inhibition, actives largely listed as inhibitors. hit rate 0.44% among 230,000. AID 880; active means well fitted inhibition curve with a large enough effect, not every such curve was filed as active; inactive means no such curve, though single readings can be large or run the other way; further: nearly all actives have a fitted effect of over 30% in size
Tau ThT inhib: inhibitors of human tau fibril formation, thioflavin T binding; P10636; recombinant tau K18 P301L (four-repeat tau fragment), heparin-induced fibrillization, ThT fluorescence; Potency, µM (highest dose often 57.4 µM), for inactives: top-dose activity, negative = inhibition, hits mostly inhibitors; hit rate 2.1% among 270,000; further: nearly all actives have a fitted effect of over 55% in size
Target sequence (P10636 561-689 P618L limits assumed): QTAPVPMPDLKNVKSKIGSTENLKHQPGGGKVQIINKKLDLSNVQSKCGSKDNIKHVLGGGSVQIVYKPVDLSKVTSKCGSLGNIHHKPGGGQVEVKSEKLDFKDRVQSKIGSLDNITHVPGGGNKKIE
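Heparin-induced (20 uM) aggregation of recombinant human K18 P301L tau, 15 uM unlabeled with 0.24 uM labeled, pH 7 acetate buffer, 6 hr at 37 C with compound. Fibrils quantified by 30 uM ThT fluorescence after 1 hr ambient incubation.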
Tau fibril FP: inhibitors of human tau fibril formation. P10636. hit rate 0.39% among 280,000. Potency, µM (top dose mostly 57.7 µM), for inactives: at the top dose activity, negative = inhibition, usual class: inhibitors. AID 1468. K18 P301L tau heparin fibrillization, Alexa594 FP, 6 h; further: nearly all actives have a fitted effect of over 55% in size
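K18 P301L tau (15 uM unlabeled/0.24 uM Alexa 594-labeled, final) + compound + heparin 20 uM final; 100 mM NaOAc pH 7; 6 hr 37 C; ThT 30 uM final added, 1 hr RT; FP ex 555/em 632 nm.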
* hit, by the source's call; ? = inconclusive; / = no result given; ! = a repeat was not active; [ ] = another dose, or the depositor's remark. In the library only some 3.2% were active in any assay of this set; here they are far more common. Unless noted, the call rests on the fitted dose curve; in most records, active means well fitted curve in the direction sought with a large enough effect; inconclusive means small, poorly fitted or top-dose-only effect, or another doubt; inactive means no such curve, though single readings can be large; an effect the other way counts as inactive or inconclusive. Unless noted, on the % scale 0 is the no-effect control and ±100 the full control effect; potency means the concentration at half of the fitted maximal effect.

SMILES	TexasRed fluor	Tau fluor counter	TRb SRC2 PPI	GoLoco inh red	Tau ThT inhib	Tau fibril FP
CC(C)(C)C(=O)N1CCN(c2ccc([N+](=O)[O-])c(NCc3cccnc3)c2)CC1	-1%	4%	6%	2%	?	1%
c1cc(Nc2cccc3nccnc23)c2nccnc2c1	-4%	-28%	-5%	26%	5µM*	-3%
C[C@]12CC[C@@H]3c4ccc(O)cc4CC[C@H]3[C@@H]1C[C@H](O)C2O (stereo partly specified)	-1%	/	8%	12%	/	/
C[Si](Cl)(Cl)c1ccccc1	0%[201 µM]	/	-1%[201 µM]	/	/	/
CCn1c(C)[n+](Cc2ccccc2)c2ccc(Cl)cc21	0%	-2%	-4%	-33%	-6%	-2%
CCOC(=O)c1ccccc1NC(=O)NC(C)c1c(-n2cccc2)sc(C)c1C (stereo unspecified)	22µM*[quencher]	-7%	-14%	/	-2%	-9%
COc1ccc(Cn2c(O)cc(=O)[nH]c2=O)cc1	9%	-13%	26%	62%	?	-15%
O=C1CCCC(O)=C1N=Nc1ccc(C(=O)O)cc1	18%	-25%	?	-15%	?	-9%
COC/C=C/C1=CC2=CC(=O)C(C)(OC(=O)c3ccc(Cl)nc3)C(=O)C2=CO1 (stereo unspecified)	-1%	-16%	6%	19%	?	0%
O=C1[C@H]2[C@H]3[C@H](O)[C@H](O)C/C(=N/OC[C@@H](O)COCc4ccco4)[C@H]3CC[C@@H]2C(=O)N1Cc1ccc2c(c1)OCO2	-1%[11.2 µM]	-3%[11.6 µM]	6%[11.2 µM]	/	-4%[11.5 µM]	-4%[11.6 µM]
CC(C)Nc1ccc(Nc2ccnc3cc4ccccc4cc23)cc1	-2%	18µM*[quencher]	3%	9%	5µM*	-3%
CC(=O)NC1=NC(=O)/C(=C/c2cn(C(C)=O)nc2-c2ccccc2)S1	-1%	-22%	15%	92%	28µM*	?
N#C/C(=C\c1ccc(Sc2ccccc2)o1)c1nc2ccccc2[nH]1	-11%	-27%	2%	0%	3%	?
NSc1nc(N)c2nc(-c3ccccc3)c(-c3ccccc3)nc2n1	-3%	-19%	-6%	11%	16µM*	?
Cc1ccc(OCC(=O)c2cc(C)n(-c3ccccc3)c2C)c([N+](=O)[O-])n1	-1%	?	2%	13%	?	2%
CCC1(c2ccccc2)NC(=O)NC1=O (stereo unspecified)	-24%	/	5%	/	/	/
N#CC1=C(N)C2=CCCC[C@H]2[C@H](c2ccc(Br)cc2)C1(C#N)C#N	5%	?	-4%	39%	14µM*	?
C=COCCn1c(=N)n(CCC)c2ccccc21	-7%	?	-1%	/	-4%	28µM*
CCOc1ccc2nc(N3CCCCCC3)sc2c1	-2%	-16%	-3%	4%	?	14%
O=C(NNc1c2ccccc2nc2ccccc12)c1ccc(O)cc1	0%	?	-6%	88%	?	2%
O=C(O)C(S)[C@@H](S)C(=O)O (stereo partly specified)	-13%	-29%	4%	2%	7.9µM*	11µM*
COc1ccccc1-c1cn[nH]c1-c1ccc(OCc2ccccc2)cc1O	3%	11µM*[quencher]	5%	-3%	-13%	?
COc1ccc2c(c1OC)C(=O)N1N=C(c3ccc(-c4ccccc4)cc3)CC21 (stereo unspecified)	-1%	-2%	9%	6%	?	-2%
C[C@@H]1C(c2ccc(F)cc2)=NN(c2ccccc2)[C@H]1C(=O)N1CCOC1=O	-11%	?	6%	-11%[88.7 µM]	-17%[81.4 µM]	-6%[81.3 µM]
O=C(Cn1c(=O)n(-c2ccccc2)c(=O)c2ccc(C(=O)NCc3ccc4c(c3)OCO4)cc21)Nc1ccc(F)c(Cl)c1	0%	-25%	2%	/	6%	25µM*
SMILES	TexasRed fluor	Tau fluor counter	TRb SRC2 PPI	GoLoco inh red	Tau ThT inhib	Tau fibril FP
CCNc1cc(N2CCN(C3CCCCC3)CC2)c2noc3c2c1C(=O)c1ccccc1-3	0%	-23%	-2%	/	?	0%
S=C(NCc1ccc(Cl)c(Cl)c1)Nc1ccc2c(c1)OCO2	-1%	16µM*[quencher]	-12%	15%	?	?
COc1ccc(Cl)cc1C(=O)N/N=C/c1ccc(N2CCOCC2)cc1	-3%	-23%	-2%	30%	11µM*	1%
CC(=O)O[C@H]1CC[C@@]2(C)C(=CC[C@@H]3[C@H]4CC[C@@H]([C@H](C)C(=O)O)[C@]4(C)CC[C@H]32)C1	/	/	/	6%[14.2 µM]	/	/
C[n+]1ccc(/C=N/Nc2nc(Cl)c(C#N)c(Cl)c2Cl)cc1	-7%	11µM*[quencher]	3%	47%	13µM*	-5%
O=C(NC1CCCC1)c1sc(=S)n2c1[nH]c(=O)c1ccccc12	-7%	?	6%	1%	16µM*	11%
COc1ccccc1Nc1nc(-c2cccc([N+](=O)[O-])c2)cs1	-6%	14µM*[quencher]	-5%	3%	?	1%
CNCc1ccccc1Sc1cccc(O)c1	-2%	0%	-3%	2%	3%	-2%
COc1ccccc1CCNC(=O)Nc1cccc([N+](=O)[O-])c1	-5%	?	-3%	10%	-15%	-2%
CCOc1cccc2sc(NN)nc12	-4%	14µM*[quencher]	-1%	1%	20µM*	?
CC1CCN(c2ccc(/C=C(\C#N)c3nn(-c4ccccc4)c(N)c3C#N)cc2[N+](=O)[O-])CC1	0%	?	-2%	-11%	?	-9%
COc1cc(CNc2ccc(N3CCN(C(C)=O)CC3)cc2)ccc1OCc1ccccc1	0%[53 µM]	?	2%[53 µM]	4%	4µM*	-15%
CCCc1cc(=O)n2[nH]c(C)c(-c3ccccc3)c2n1	-1%	6%	-8%	/	-4%	4%
CN1CCc2nc3sc(C(=O)NCc4ccccc4)c(N)c3cc2C1	-4%	?	-3%	14%	14µM*	-12%
COc1ccc(-c2nc(-c3ccccc3)oc2NC(C)C)cc1	-2%	-1%	8%	-3%	-7%	4%
Oc1ccc2ccccc2c1C=NC12CN3CCN(CN(C3)C1)C2	-24%	?	?	-14%	20µM*	?
COc1cc(OC)c(NC(=O)NCc2cccn2Cc2ccccc2)cc1Cl	-3%	14µM*[quencher]	-9%	/	-17%	-11%
Cc1oc(S(=O)(=O)N2CCCC2)cc1C(=O)Nc1ccccc1	3%	-9%	2%	8%	-6%	-2%
Cc1ccc(S(=O)(=O)Oc2cc(S(=O)(=O)O)cc3cc(S(=O)(=O)O)cc(N)c23)cc1	/	/	/	-8%[14.2 µM]	/	/
O=C(CSc1nnc(SCc2cccc3ccccc23)s1)N/N=C/c1c[nH]c2ccccc12	0%	3.5µM*[quencher]	4%	-2%	-15%	14%
Cc1ccc(CNc2ccc(O)cc2)cc1	23%	?	28µM*	18µM*	3.5µM*	8.9µM*
O=C(Nc1cccc(S(=O)(=O)Nc2ccc(Cl)cc2)c1)c1cc2c(s1)CCCC2	2%	?	8%	4%	6%	14µM*
O=C(O)CCCCCN1C(=O)/C(=C\c2cn(-c3ccccc3)nc2-c2cccs2)SC1=S	-4%	-16%	2%	5%	14µM*	8%

Screening data: PubChem, National Center for Advancing Translational Sciences (NCATS)
